According to paper PMC7862700, “An all-to-all approach to the identification of sequence-specific readers for epigenetic DNA modifications on cytosine”:

Key:
Experiment in all cases: DAPPL (digital affinity profiling via proximity ligation, sequencing); 10 mM Tris-HCl pH 7.5, 50 mM NaCl, 1 mM DTT, 4% glycerol, room temperature, 30 min; GST-TFs on glutathione beads, 16-mer random dsDNA library, 0.1% formaldehyde crosslink after washing; high values mean tight binding
FEV = biological target: T1, FEV (Homo sapiens, UniProt Q99581 1-238); details: protein: recombinant; tags: N-terminal GST; dsDNA, one strand shown
T1 sequence: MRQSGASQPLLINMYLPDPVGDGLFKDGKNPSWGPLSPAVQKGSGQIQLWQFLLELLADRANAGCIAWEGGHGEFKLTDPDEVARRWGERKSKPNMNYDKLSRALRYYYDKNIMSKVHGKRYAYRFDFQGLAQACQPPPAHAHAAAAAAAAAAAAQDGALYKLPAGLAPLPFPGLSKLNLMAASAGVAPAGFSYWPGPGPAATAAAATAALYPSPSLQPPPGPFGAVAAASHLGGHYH
In short: (§1)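 Binding signal is defined as a hexamer's read frequency for one factor over its frequency for the tag-only sample. To obtain reads, GST-fused human transcription factors were expressed in yeast, captured on glutathione beads, barcoded with DNA and pooled with that sample. Pools met 200 nmole of a 16-mer random double-stranded DNA library in Tris/NaCl/DTT/glycerol buffer for 30 min at room temperature before washing, 0.1% formaldehyde crosslinking, proximity ligation (BsaI/T4 ligase, 1 h, 37 °C), PCR and Illumina NextSeq500 sequencing.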

ETV5 = ETV5 (Homo sapiens, UniProt P41161 1-510); details: protein: recombinant; tags: N-terminal GST; dsDNA, one strand shown
In short: as §1

HSF1 = HSF1 (Homo sapiens, UniProt Q00613 1-529); details: protein: recombinant; tags: N-terminal GST; chain copies: 3; dsDNA, one strand shown
In short: as §1

SPIC = biological target: T2, SPIC (Homo sapiens, UniProt Q8N5J4 1-248); details: protein: recombinant; tags: N-terminal GST; dsDNA, one strand shown
T2 sequence: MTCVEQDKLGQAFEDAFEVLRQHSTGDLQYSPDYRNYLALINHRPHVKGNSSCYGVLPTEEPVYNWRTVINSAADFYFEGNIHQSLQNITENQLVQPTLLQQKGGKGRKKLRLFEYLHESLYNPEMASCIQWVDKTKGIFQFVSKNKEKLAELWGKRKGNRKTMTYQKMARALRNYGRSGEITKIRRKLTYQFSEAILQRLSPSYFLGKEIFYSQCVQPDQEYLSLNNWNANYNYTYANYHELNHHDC
In short: as §1

ELF4 = ELF4 (Homo sapiens, UniProt Q99607 1-663); details: protein: recombinant; tags: N-terminal GST; dsDNA, one strand shown
In short: as §1

ELK4 = biological target: T3, ELK4 (Homo sapiens, UniProt P28324-2 1-405); details: protein: recombinant; tags: N-terminal GST; dsDNA, one strand shown
T3 sequence: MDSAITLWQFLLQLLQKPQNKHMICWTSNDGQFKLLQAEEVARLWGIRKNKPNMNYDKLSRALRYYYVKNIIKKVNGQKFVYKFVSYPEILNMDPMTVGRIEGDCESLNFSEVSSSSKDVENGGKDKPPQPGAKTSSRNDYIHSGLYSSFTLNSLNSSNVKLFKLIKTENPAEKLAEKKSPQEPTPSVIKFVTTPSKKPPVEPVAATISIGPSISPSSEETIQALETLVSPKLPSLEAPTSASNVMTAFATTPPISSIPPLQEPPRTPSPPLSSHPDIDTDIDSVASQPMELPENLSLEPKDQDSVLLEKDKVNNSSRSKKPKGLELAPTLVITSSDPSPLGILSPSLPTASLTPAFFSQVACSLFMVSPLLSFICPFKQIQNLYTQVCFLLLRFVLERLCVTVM
In short: as §1

ETV2 = biological target: T4, ETV2 (Homo sapiens, UniProt O00321 1-342); details: protein: recombinant; tags: N-terminal GST; dsDNA, one strand shown
T4 sequence: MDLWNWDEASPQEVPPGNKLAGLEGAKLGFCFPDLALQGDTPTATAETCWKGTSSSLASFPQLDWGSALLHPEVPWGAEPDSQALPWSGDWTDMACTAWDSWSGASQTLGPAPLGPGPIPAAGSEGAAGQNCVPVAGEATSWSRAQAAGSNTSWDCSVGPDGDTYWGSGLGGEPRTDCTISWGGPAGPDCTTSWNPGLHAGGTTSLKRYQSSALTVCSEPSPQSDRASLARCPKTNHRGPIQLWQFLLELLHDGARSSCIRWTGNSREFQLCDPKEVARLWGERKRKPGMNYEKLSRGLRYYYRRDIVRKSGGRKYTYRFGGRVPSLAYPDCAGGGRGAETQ
In short: as §1

ELF3 = biological target: T5, ELF3 (Homo sapiens, UniProt P78545 1-371); details: protein: recombinant; tags: N-terminal GST; dsDNA, one strand shown
T5 sequence: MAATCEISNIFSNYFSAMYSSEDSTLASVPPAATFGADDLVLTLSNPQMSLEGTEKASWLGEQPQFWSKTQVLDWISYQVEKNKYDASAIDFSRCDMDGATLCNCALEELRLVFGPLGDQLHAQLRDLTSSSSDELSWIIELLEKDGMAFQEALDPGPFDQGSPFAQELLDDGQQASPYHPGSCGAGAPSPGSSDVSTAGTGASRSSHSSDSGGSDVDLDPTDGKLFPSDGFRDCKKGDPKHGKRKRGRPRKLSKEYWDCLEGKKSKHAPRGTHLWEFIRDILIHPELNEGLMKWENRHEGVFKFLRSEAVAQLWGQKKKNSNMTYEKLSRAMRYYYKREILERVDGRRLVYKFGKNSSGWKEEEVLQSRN
In short: as §1

CRX = CRX (Homo sapiens, UniProt O43186 1-299); details: protein: recombinant; tags: N-terminal GST; dsDNA, one strand shown
In short: as §1

ETV1 = ETV1 (Homo sapiens, UniProt P50549 1-477); details: protein: recombinant; tags: N-terminal GST; dsDNA, one strand shown
In short: as §1

ERF = biological target: T6, ERF (Homo sapiens, UniProt P50548 1-548); details: protein: recombinant; tags: N-terminal GST; dsDNA, one strand shown
T6 sequence: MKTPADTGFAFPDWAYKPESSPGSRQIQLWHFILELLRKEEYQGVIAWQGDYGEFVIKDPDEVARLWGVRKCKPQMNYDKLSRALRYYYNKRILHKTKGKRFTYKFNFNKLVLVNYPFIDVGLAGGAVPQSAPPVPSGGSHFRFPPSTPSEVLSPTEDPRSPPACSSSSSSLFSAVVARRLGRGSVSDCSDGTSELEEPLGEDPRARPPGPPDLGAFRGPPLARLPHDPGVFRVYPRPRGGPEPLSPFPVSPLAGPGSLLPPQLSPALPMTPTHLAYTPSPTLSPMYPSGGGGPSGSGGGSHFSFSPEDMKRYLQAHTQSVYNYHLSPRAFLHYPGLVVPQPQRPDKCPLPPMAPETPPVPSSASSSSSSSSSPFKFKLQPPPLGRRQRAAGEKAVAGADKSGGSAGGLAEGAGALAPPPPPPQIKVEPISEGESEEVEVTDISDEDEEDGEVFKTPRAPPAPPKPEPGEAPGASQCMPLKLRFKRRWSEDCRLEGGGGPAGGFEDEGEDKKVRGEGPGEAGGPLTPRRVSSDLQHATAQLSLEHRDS
In short: as §1

ETV3L = biological target: T7, ETV3L (Homo sapiens, UniProt Q6ZN32 1-361); details: protein: recombinant; tags: N-terminal GST; dsDNA, one strand shown
T7 sequence: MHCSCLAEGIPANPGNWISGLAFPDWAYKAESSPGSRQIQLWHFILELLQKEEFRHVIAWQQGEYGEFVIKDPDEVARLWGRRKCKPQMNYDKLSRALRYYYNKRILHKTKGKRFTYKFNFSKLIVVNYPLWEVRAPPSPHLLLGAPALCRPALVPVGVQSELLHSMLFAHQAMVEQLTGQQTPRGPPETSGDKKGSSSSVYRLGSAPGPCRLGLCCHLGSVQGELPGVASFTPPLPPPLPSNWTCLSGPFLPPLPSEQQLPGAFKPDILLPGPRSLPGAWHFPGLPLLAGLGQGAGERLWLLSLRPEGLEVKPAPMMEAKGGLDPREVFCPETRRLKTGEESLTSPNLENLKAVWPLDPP
In short: as §1

ETS2 = biological target: T8, ETS2 (Homo sapiens, UniProt P15036 1-469); details: protein: recombinant; tags: N-terminal GST; dsDNA, one strand shown
T8 sequence: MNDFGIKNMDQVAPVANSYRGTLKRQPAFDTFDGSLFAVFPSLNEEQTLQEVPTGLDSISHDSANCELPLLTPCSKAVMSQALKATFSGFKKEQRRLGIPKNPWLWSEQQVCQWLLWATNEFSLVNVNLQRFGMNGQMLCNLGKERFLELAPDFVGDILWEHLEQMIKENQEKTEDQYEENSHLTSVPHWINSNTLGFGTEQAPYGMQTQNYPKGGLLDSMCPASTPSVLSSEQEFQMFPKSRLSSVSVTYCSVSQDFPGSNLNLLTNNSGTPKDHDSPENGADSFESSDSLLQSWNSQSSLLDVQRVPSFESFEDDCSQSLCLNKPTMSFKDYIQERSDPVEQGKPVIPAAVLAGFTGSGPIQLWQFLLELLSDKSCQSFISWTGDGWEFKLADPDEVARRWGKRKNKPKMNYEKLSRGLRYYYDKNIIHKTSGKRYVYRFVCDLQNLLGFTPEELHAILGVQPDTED
In short: as §1

SPDEF = biological target: T9, SPDEF (Homo sapiens, UniProt O95238 1-335); details: protein: recombinant; tags: N-terminal GST; dsDNA, one strand shown
T9 sequence: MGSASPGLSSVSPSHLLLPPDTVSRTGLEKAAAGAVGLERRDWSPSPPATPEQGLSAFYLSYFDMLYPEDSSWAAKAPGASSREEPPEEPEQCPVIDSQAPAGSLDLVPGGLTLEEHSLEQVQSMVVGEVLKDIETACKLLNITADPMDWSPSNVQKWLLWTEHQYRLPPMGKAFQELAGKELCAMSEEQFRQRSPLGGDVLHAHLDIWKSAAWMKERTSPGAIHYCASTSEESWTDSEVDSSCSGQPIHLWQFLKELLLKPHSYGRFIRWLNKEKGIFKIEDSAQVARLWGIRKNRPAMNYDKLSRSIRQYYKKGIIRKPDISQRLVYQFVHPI
In short: as §1

ETV7 = biological target: T10, ETV7 (Homo sapiens, UniProt Q9Y603 1-341); details: protein: recombinant; tags: N-terminal GST; dsDNA, one strand shown
T10 sequence: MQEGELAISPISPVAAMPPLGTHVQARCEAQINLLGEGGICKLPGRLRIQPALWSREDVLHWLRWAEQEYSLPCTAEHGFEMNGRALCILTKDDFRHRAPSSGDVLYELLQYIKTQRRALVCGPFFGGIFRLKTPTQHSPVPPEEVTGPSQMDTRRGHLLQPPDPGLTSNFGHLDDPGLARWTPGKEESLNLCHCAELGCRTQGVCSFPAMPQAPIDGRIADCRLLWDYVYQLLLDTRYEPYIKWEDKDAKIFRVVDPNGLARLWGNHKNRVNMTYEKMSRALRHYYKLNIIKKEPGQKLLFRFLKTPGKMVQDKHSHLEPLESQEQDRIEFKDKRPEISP
In short: as §1

ELF5 = biological target: T11, ELF5 (Homo sapiens, UniProt Q9UKW6-2 1-255); details: protein: recombinant; tags: N-terminal GST; dsDNA, one strand shown
T11 sequence: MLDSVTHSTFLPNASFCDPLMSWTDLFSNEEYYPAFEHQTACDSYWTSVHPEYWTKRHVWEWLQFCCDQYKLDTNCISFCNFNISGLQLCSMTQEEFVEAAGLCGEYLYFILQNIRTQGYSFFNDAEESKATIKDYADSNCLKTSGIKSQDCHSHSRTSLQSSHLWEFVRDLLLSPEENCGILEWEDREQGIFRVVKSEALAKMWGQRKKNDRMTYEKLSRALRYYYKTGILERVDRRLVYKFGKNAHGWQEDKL
In short: as §1

ETV3 = biological target: T12, ETV3 (Homo sapiens, UniProt P41162-2 1-143); details: protein: recombinant; tags: N-terminal GST; dsDNA, one strand shown
T12 sequence: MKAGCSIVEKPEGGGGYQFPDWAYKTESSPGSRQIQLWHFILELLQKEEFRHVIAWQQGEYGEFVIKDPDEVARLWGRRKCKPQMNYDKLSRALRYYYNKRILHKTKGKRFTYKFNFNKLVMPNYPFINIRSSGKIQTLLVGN
In short: as §1

ETV6 = ETV6 (Homo sapiens, UniProt P41212 1-452); details: protein: recombinant; tags: N-terminal GST; dsDNA, one strand shown
In short: as §1

Sequence of ELF4 (Q99607 whole entry): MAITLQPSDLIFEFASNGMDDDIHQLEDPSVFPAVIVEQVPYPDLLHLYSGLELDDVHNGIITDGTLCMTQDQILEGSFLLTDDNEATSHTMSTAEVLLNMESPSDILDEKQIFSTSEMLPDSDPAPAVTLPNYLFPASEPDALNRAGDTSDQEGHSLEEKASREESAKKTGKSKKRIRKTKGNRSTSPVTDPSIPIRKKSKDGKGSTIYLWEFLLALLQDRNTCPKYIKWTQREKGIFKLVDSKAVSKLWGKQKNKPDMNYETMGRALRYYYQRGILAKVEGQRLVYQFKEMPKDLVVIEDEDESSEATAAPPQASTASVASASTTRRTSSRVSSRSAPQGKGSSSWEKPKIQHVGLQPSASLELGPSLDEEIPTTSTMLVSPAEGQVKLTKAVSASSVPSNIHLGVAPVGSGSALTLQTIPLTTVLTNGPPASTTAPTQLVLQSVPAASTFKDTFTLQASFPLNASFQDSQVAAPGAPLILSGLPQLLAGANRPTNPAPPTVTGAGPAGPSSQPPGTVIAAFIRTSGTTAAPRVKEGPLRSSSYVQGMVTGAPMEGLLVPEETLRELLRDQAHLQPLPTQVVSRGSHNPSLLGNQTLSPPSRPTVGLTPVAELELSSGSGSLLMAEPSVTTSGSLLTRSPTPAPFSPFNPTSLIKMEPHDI
Sequence of HSF1 (Q00613 whole entry): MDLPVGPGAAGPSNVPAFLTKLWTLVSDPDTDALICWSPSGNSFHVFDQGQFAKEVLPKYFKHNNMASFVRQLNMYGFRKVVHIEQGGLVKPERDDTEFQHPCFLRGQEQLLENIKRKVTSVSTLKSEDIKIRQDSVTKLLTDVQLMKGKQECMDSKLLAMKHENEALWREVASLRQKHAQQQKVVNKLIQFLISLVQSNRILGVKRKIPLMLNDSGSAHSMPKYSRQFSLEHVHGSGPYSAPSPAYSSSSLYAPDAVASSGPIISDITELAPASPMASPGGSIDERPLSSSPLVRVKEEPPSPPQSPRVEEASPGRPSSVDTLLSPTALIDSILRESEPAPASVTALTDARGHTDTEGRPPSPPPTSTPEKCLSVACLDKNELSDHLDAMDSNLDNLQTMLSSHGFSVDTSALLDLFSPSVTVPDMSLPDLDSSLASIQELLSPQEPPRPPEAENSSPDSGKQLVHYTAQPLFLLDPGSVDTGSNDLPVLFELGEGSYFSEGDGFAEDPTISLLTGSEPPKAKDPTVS
Sequence of ETV5 (P41161 whole entry): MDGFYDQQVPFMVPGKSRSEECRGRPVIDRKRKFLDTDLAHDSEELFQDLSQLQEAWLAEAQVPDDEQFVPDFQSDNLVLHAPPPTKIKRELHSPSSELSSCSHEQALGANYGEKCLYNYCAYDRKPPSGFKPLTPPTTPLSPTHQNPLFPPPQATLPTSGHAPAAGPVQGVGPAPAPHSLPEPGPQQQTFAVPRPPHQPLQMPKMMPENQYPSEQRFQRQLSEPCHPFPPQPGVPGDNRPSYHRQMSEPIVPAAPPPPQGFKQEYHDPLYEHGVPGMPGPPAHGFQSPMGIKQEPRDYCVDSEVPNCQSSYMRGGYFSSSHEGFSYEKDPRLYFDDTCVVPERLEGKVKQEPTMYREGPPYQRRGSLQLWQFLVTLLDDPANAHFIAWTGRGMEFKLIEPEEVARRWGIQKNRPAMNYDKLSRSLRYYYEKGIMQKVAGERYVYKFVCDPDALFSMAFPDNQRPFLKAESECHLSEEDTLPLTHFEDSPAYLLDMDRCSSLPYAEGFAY
Sequence of ETV6 (P41212 whole entry): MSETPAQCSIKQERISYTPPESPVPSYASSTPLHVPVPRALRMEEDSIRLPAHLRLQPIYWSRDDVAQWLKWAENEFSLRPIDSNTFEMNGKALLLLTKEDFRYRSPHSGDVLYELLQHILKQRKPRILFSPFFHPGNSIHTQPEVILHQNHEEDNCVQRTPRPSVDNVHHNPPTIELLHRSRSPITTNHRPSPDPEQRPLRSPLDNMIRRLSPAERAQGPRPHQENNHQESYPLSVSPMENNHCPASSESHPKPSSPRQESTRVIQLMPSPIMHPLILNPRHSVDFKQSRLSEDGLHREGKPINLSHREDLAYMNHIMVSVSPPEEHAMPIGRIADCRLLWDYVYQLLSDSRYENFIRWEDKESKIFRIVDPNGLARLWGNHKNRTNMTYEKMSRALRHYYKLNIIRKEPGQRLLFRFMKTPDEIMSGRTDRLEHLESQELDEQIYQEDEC
Sequence of ETV1 (P50549 whole entry): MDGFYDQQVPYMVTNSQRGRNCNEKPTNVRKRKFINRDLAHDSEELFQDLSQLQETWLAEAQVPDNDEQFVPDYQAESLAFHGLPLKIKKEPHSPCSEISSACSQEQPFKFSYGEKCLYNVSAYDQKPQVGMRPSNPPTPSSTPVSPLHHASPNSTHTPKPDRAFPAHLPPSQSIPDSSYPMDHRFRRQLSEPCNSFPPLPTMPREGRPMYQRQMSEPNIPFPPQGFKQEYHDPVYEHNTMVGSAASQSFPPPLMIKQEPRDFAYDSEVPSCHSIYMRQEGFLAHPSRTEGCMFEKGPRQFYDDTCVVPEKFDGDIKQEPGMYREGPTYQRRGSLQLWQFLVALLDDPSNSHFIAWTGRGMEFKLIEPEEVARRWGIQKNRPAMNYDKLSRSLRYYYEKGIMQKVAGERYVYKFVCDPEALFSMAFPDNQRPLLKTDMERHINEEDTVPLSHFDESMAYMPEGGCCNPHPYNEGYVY
Sequence of CRX (O43186 whole entry): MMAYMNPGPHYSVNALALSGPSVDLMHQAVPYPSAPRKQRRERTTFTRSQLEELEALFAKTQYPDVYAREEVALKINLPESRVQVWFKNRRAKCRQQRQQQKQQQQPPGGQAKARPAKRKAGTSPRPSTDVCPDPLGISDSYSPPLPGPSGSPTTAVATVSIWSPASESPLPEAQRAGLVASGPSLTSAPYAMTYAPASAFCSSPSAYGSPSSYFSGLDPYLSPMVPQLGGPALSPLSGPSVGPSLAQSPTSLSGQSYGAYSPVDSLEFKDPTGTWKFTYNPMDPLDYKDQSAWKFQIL

For CGTTCT, the binding signal (FEV) was 1.45 fold enrichment (6-mer frequency, TF over GST control), the binding signal (ETV5) was 1.45 fold enrichment (6-mer frequency, TF over GST control) and the binding signal (HSF1) was 2.27 fold enrichment (6-mer frequency, TF over GST control). The binding signal (SPIC) was 1.45 fold enrichment (6-mer frequency, TF over GST control), the binding signal (ELF4) was 1.47 fold enrichment (6-mer frequency, TF over GST control) and the binding signal (ELK4) was 1.43 fold enrichment (6-mer frequency, TF over GST control). The binding signal (ETV2) was 1.39 fold enrichment (6-mer frequency, TF over GST control), the binding signal (ELF3) was 1.4 fold enrichment (6-mer frequency, TF over GST control) and the binding signal (CRX) was 1.49 fold enrichment (6-mer frequency, TF over GST control). For the same sequence, the binding signal (ETV1) was 1.37 fold enrichment (6-mer frequency, TF over GST control), the binding signal (ERF) was 1.46 fold enrichment (6-mer frequency, TF over GST control) and the binding signal (ETV3L) was 1.51 fold enrichment (6-mer frequency, TF over GST control). For the same sequence, the binding signal (ETS2) was 1.37 fold enrichment (6-mer frequency, TF over GST control), the binding signal (SPDEF) was 1.44 fold enrichment (6-mer frequency, TF over GST control) and the binding signal (ETV7) was 1.56 fold enrichment (6-mer frequency, TF over GST control). For the same sequence, the binding signal (ELF5) was 1.44 fold enrichment (6-mer frequency, TF over GST control), the binding signal (ETV3) was 1.37 fold enrichment (6-mer frequency, TF over GST control) and the binding signal (ETV6) was 1.47 fold enrichment (6-mer frequency, TF over GST control).
